According to the supplement of paper PMC11732987, “Enantioselective OTUD7B fragment discovery through chemoproteomics screening and high-throughput optimisation” (Communications Chemistry, 2025):

Legend:
Assay in all cases: log2 ratio of Biotin-Ahx-Ub-VS probe labelling (fragment/DMSO); higher = less target engagement (more negative = stronger competition), active = hit call of the paper (q ≤ 0.05, log2 ratio ≤ -1)
Settings in all cases: compound concentration: 200 uM; treatment time: 3 h
USP19 = target: T1, USP19 (UniProt O94966)
T1 sequence (whole entry): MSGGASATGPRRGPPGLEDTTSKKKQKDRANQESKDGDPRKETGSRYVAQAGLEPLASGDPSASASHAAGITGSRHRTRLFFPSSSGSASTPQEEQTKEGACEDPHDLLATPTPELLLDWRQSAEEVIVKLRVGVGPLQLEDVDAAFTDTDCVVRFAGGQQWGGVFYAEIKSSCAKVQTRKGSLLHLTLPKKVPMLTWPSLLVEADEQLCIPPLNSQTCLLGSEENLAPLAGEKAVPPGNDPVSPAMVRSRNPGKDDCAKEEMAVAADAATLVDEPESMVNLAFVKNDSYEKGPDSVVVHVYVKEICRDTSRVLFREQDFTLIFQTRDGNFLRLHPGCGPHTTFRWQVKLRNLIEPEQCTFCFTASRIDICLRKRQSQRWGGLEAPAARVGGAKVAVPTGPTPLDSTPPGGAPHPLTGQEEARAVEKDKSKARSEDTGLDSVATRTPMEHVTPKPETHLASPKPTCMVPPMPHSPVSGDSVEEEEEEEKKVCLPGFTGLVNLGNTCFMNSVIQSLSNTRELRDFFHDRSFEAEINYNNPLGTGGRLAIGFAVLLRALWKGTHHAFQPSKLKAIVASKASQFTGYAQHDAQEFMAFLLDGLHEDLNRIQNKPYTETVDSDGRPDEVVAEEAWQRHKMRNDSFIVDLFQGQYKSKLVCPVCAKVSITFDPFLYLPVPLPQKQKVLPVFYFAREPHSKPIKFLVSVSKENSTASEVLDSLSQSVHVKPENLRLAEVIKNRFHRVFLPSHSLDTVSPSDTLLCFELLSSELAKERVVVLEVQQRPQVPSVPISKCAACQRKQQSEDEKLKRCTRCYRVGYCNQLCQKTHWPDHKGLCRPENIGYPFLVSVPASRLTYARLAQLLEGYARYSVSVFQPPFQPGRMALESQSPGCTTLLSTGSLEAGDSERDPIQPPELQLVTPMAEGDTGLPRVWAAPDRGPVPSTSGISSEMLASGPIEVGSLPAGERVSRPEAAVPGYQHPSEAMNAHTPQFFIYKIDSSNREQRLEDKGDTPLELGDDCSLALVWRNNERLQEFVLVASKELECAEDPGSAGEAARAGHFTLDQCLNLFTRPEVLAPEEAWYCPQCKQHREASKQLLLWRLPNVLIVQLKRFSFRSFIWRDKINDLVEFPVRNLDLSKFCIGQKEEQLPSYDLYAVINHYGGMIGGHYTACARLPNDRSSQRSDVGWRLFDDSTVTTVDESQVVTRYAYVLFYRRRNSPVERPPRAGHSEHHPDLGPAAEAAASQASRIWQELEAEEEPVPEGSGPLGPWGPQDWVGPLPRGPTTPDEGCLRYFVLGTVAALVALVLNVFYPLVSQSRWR
Summary of the method: (§1)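 The table lists average log2 ratios of fragment over vehicle, from an unpaired t-test on global-median-normalised Spectronaut label-free quantities. Proteins with ≥2 unique peptides were used. Samples were HEK293T lysate (495 µg) treated in triplicate with fragment at 200 µM or vehicle for 3 h, then with Biotin-Ahx-Ub-VS (0.5 µM final) for 1 h, with labelled DUBs NeutrAvidin-enriched and run by diaPASEF LC-MS/MS.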

USP22 = target: T2, USP22 (UniProt Q9UPT9)
T2 sequence (whole entry): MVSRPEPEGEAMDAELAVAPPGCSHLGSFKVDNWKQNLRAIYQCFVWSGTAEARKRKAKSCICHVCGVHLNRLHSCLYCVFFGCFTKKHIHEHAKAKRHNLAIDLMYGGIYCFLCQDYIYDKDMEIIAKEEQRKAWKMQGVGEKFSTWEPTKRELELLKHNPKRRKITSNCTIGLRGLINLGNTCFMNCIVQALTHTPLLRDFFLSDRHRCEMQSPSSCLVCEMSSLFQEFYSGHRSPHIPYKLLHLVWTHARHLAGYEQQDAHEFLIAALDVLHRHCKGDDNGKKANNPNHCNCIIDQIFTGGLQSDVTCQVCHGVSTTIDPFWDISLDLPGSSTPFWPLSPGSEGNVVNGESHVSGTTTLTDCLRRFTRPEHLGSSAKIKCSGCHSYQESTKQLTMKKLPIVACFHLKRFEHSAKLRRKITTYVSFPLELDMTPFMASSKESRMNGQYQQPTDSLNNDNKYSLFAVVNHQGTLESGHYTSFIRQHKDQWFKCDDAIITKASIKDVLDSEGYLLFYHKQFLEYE
Summary of the method: as §1

USP24 = USP24 (UniProt Q9UPU5)
Chain of USP24 (Q9UPU5 whole entry): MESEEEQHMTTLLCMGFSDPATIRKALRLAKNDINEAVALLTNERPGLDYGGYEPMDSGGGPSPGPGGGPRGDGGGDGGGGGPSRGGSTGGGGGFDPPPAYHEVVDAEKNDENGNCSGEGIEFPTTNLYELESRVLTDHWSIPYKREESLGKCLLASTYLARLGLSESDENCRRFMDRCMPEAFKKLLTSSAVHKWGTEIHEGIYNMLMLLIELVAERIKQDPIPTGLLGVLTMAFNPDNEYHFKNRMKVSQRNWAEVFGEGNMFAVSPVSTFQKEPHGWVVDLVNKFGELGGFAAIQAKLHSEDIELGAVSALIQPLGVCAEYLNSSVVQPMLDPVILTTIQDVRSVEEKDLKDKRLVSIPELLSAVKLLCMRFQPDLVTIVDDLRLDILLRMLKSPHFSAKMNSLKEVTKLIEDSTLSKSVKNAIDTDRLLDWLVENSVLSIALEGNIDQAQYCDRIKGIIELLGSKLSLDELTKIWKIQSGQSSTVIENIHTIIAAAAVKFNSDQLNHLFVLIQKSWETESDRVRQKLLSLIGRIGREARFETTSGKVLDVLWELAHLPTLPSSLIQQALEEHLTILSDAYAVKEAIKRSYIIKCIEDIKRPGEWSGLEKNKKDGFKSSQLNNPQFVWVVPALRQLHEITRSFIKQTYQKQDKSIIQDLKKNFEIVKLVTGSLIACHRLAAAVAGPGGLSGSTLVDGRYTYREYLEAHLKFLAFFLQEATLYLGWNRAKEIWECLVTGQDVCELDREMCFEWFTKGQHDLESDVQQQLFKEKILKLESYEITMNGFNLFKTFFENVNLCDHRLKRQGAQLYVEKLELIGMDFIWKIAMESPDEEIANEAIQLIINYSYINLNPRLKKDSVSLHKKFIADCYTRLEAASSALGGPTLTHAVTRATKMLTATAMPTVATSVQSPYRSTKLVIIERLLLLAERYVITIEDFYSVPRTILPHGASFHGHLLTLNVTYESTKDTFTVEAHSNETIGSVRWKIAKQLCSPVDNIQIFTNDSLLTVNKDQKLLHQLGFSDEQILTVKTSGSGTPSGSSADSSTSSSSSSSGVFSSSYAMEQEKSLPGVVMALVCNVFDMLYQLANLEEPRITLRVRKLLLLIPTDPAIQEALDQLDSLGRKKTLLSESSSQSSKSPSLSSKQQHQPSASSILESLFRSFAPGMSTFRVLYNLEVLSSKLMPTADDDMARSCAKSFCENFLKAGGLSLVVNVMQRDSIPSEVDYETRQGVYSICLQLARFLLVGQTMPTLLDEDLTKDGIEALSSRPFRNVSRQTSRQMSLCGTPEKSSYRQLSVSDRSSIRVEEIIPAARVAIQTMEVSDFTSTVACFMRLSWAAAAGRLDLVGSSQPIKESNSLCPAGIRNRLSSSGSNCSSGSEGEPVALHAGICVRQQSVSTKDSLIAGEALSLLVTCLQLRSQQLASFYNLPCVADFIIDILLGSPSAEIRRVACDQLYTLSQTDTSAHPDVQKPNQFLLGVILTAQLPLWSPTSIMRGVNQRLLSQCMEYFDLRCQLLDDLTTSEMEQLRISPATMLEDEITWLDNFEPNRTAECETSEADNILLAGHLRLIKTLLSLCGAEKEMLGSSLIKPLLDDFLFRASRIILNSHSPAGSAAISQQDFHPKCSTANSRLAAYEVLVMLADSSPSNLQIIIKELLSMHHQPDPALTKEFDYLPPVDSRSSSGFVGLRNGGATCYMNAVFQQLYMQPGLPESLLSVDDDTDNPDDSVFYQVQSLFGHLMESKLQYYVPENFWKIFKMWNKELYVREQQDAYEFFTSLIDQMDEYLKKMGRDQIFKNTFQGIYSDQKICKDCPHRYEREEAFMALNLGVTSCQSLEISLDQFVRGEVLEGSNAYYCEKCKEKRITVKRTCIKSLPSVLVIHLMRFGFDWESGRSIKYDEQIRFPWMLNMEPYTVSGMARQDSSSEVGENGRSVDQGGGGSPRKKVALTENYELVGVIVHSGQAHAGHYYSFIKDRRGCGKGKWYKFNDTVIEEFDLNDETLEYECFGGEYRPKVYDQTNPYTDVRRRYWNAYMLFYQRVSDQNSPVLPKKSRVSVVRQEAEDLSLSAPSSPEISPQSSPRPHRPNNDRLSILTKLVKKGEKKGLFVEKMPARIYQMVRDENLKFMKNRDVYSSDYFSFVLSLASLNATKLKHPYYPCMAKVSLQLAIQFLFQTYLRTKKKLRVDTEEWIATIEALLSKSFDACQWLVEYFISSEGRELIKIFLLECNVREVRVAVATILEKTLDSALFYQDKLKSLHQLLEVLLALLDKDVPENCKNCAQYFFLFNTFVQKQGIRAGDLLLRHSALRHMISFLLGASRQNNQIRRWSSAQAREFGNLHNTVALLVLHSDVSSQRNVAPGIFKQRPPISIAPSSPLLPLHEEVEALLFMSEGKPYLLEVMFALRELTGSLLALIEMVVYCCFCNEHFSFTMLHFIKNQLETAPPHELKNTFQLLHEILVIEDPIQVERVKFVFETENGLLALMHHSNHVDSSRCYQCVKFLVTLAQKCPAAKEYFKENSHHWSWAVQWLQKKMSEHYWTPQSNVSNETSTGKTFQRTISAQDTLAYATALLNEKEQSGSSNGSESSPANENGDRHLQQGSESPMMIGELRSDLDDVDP
Summary of the method: as §1

USP25 = target: T3, USP25 (UniProt Q9UHP3)
T3 sequence (whole entry): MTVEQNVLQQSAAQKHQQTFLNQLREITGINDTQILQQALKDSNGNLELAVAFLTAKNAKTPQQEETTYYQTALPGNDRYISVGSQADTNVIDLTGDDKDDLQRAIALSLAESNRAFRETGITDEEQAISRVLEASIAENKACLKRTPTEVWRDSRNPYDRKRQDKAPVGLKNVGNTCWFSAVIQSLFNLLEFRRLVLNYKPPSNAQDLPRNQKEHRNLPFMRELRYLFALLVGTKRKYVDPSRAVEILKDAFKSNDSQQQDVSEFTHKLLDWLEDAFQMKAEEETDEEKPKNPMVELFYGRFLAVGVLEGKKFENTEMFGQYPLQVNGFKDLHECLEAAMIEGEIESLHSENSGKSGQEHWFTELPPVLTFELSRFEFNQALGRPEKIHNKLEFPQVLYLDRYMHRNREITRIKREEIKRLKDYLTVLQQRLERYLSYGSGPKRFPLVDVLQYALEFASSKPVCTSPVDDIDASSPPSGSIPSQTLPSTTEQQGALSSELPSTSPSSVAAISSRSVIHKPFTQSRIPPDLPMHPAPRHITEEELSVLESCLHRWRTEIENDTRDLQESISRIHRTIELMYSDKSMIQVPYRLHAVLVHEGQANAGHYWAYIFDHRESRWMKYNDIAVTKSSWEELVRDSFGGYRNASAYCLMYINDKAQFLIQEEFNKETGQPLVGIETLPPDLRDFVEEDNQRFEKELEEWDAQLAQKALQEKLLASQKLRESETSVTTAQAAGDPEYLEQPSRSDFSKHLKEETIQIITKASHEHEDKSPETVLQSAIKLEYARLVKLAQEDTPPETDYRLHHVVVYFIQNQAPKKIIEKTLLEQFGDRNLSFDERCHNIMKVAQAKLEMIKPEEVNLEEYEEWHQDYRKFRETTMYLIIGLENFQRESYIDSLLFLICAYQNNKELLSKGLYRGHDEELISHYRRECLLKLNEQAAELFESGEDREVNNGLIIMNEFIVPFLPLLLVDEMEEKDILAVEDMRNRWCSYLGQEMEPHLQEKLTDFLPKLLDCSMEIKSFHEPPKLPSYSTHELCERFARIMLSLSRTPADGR
Summary of the method: as §1

USP28 = target: T4, USP28 (UniProt Q96RU2)
T4 sequence (whole entry): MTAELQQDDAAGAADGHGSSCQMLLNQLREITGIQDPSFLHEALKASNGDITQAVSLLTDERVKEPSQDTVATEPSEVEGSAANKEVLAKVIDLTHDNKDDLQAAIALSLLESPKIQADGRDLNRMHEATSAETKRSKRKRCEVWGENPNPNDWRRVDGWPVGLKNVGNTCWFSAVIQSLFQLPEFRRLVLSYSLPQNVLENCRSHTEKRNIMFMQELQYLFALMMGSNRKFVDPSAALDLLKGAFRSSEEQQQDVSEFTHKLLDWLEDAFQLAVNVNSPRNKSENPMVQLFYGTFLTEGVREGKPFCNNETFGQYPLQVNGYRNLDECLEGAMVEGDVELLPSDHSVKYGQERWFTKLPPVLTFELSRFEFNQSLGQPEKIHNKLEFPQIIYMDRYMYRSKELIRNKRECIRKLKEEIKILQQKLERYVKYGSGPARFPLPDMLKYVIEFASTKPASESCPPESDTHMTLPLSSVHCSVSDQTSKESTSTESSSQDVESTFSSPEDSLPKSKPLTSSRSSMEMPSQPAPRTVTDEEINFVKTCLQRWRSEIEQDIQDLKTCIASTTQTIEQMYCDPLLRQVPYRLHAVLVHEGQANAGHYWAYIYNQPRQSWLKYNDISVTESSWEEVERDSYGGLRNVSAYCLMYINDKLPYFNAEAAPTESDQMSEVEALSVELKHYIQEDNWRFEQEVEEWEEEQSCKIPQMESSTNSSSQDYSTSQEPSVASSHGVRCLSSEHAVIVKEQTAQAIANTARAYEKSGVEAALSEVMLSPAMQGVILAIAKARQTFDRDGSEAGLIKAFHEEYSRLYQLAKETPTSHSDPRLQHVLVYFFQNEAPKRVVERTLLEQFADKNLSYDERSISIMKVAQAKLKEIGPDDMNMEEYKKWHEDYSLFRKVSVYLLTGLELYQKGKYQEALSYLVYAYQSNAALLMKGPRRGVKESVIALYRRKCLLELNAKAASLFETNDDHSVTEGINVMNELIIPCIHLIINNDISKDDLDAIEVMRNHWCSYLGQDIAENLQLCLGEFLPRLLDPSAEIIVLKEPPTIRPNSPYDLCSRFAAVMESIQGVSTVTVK
Summary of the method: as §1

Measured: log2 ratio of Biotin-Ahx-Ub-VS probe labelling

Cl.O=C(CCl)NCc1cc2c(nc1O)CCCC2
inactive: USP19 -0.0739 | USP22 -0.0357 | USP24 -0.254 | USP25 -0.59 | USP28 -0.576
